Assay results: PubChem BioAssay (NCI)
Values joined by “and” are separate entries in the source; they are usually repeats but may differ in a detail not shown here. Identical values can stand only once. This is part of a sample that, as a whole, favours compounds with a hit. Of some 83,000 tested, about 20% had one in any assay.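 Note: values are percent growth. 100 is the growth of untreated cells, values between 100 and 0 indicate rising inhibition; between -100 and 0 indicates cell death.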 Values without a mark were called inactive. Active and inactive are the calls of the source. The calls were made as follows: active = growth percent below 10; inactive = the rest.

tested on: MDA-MB-468 breast; test: NCI-60 one-dose screen, 48 h (100 = growth as untreated, 0 = no growth, -100 = all killed); settings: 10 µM unless noted

**Q.** Which growth does the source give for `C#Cc1ccc2c(c1)C(c1ccccc1F)=NCC(=O)N2C` here?
**A.** The growth was 26%.

**Q.** How did the growth turn out when `Fc1ccc(C2=NN(c3ccccc3)C(c3sc(N(CCCl)CCCl)nc3Cl)C2)cc1` (stereo not given) was run?
**A.** Its growth is 81.4%.

**Q.** `CCOC(=O)N1CC1` was tested. Which growth did it give?
**A.** Its growth is 92.5%.

**Q.** `O=[N+]([O-])c1cc(Cl)c(Cl)c([N+](=O)[O-])c1Cl` was tested. Which growth did it give?
**A.** Its growth is 9.01% (active).

**Q.** How did the growth turn out when `CCCOC(=O)N[C@H]1CCc2c(Br)c(OC)c(OC)c(OC)c2-c2ccc(SC)c(=O)cc21` was run?
**A.** Its growth is -14.2% (active).

**Q.** `CCOC(=O)[C@@H](C)C[C@H](Cc1ccccc1)NC(=O)c1csc([C@@H](C[C@H](C(C)C)N(C)C(=O)[C@@H](NC(=O)[C@H]2CCCCN2C)C(C)(C)CC)OC(C)=O)n1` was tested. Which growth did it give?
**A.** Its growth is 19.5%.

**Q.** `O=C([O][Hg][CH2]C1COCC([CH2][Hg][O]C(=O)c2ccccc2)O1)c1ccccc1` (stereo not given) was tested. Which growth did it give?
**A.** The growth was 22.7%.

**Q.** Which growth does the source give for `CC1(C)N=C(N)N=C(N)N1c1ccc(OCCCCOc2ccc(S(=O)(=O)F)cc2)c(Cl)c1` here?
**A.** Its growth is -16.2% (active).

**Q.** How did the growth turn out when `CC(=O)OCc1cc[c]([Hg][Cl])o1` was run?
**A.** The growth was 21%.

**Q.** How did the growth turn out when `O=C([O][Hg][CH2]C1OCCOC1[CH2][Hg][O]C(=O)c1ccccc1)c1ccccc1` (stereo not given) was run?
**A.** The growth was -81.5% (active).

**Q.** With `CC[C@H](C)[C@@H]([C@@H](CC(=O)N1CCC[C@H]1[C@H](OC)[C@@H](C)C(=O)N[C@H](C)[C@@H](O)c1ccccc1)OC)N(C)C(=O)[C@@H](NC(=O)[C@@H](NC)C(C)C)C(C)C` as the compound, how does the growth read?
**A.** The growth was 37%.

**Q.** `CC(C)N=C(NC(C)C)N1CC1` was tested. Which growth did it give?
**A.** Its growth is 118%.

**Q.** For `CN(C)CC1(N)C(=O)NC(=O)NC1=O`, which growth is on record?
**A.** Its growth is 94.6%.

**Q.** For `COC(=O)[C@@H](C)C[C@H](Cc1ccccc1)NC(=O)c1csc([C@@H](C[C@H](C(C)C)N(C)C(=O)[C@@H](NC(=O)[C@H]2CCCCN2C)c2ccc(F)cc2)OC(C)=O)n1`, which growth is on record?
**A.** The growth was 2.95% (active).

**Q.** How did the growth turn out when `ClCCN(CCCl)c1ccc(-n2cnc3c(Cl)ncnc32)cc1` was run?
**A.** Its growth is -43.5% (active).

**Q.** How did the growth turn out when `O=C1C(N2CC2)=C(N2CC2)C(=O)C(N2CC2)=C1N1CC1` was run?
**A.** Its growth is 0.964% (active).

**Q.** For `C/C(=C\c1cc(C(F)(F)F)nn1CCNC(=O)OC(C)(C)C)[C@@H]1C[C@@H]2O[C@]2(C)CCC[C@H](C)[C@H](O)[C@@H](C)C(=O)C(C)(C)[C@@H](O)CC(=O)O1`, which growth is on record?
**A.** Its growth is 58.6%.

**Q.** With `CCC1CCC(=O)O1` (stereo not given) as the compound, how does the growth read?
**A.** Its growth is 99.3% and 109%.

**Q.** Which growth does the source give for `CCCC1CCCCC12C(=O)NC(=O)NC2=O` (stereo not given) here?
**A.** Its growth is 113%.

**Q.** With `S=P(N1CCCCCC1)(N1CC1)N1CC1` as the compound, how does the growth read?
**A.** The growth was 105%.

**Q.** With `COC(=O)[C@@]1(C)CC[C@]2(C)CC[C@]3(C)C4=CC=C5C(=CC(=O)C(O)=C5C)[C@]4(C)CC[C@@]3(C)[C@@H]2C1` as the compound, how does the growth read?
**A.** Its growth is -66.9% (active).

**Q.** Which growth does the source give for `NC1CCc2cc(O)c(O)cc2C1` (stereo not given) here?
**A.** The growth was 66%.

**Q.** How did the growth turn out when `Cc1cnc(/C=C/C(=O)O)cc1-c1cc2c(cc1C)C(C)(C)CCC2(C)C` was run?
**A.** The growth was 95.4%.

**Q.** For `CC(CO)NC1CCCCC1` (stereo not given), which growth is on record?
**A.** The growth was 107%.

**Q.** How did the growth turn out when `CC(C)COC(=O)Cc1ccccc1` was run?
**A.** The growth was 101%.

**Q.** `COS(=O)(=O)c1ccccc1` was tested. Which growth did it give?
**A.** The growth was 114%.

**Q.** With `O=[N+]([O-])c1cc([N+](=O)[O-])c(Nn2c3ccccc3c3ccccc32)c([N+](=O)[O-])c1` as the compound, how does the growth read?
**A.** The growth was -8.42% (active).

**Q.** How did the growth turn out when `C[C@@H]1C[C@@H]([C@H](O)CC2CC(=O)NC(=O)C2)C(=O)[C@@H](C)C1` was run?
**A.** The growth was 9.5% (active).

**Q.** How did the growth turn out when `Cc1nnc([S-])s1.[Au+].c1ccc([PH+](c2ccccc2)c2ccccc2)cc1` was run?
**A.** The growth was -68.6% (active).

**Q.** For `CC[C@H](C)[C@H](NC(=O)CN(C)C)C(=O)N(C)[C@H](C[C@@H](OC(C)=O)c1nc(C(=O)NC23C4C5C2C2C3C4C52C(=O)OC)cs1)C(C)C` (stereo not given in full), which growth is on record?
**A.** Its growth is -18.6% (active).

**Q.** `C#CC1(O)CCC(C(C)(C)C)CC1` (stereo not given) was tested. Which growth did it give?
**A.** Its growth is 122%.

**Q.** Which growth does the source give for `CCCCCC1(CCBr)C(=O)NC(=O)NC1=O` here?
**A.** Its growth is 103%.

**Q.** With `CN(C)[C@@H]1C(=O)C(C(N)=O)=C(O)[C@@]2(O)C(=O)C3=C(O)c4c(O)ccc(Cl)c4[C@@](C)(O)[C@H]3C[C@@H]12` as the compound, how does the growth read?
**A.** The growth was 105% and 101%.

**Q.** `COc1ccc(O)c(CNC(=O)CN2CCCC2=O)c1` was tested. Which growth did it give?
**A.** The growth was 108%.

**Q.** `CCC1CN1CCCCN1CC1CC` (stereo not given) was tested. Which growth did it give?
**A.** Its growth is 101%.

**Q.** With `COc1ccc(/C=C\c2cc(OC)c(OC)c(OC)c2)cc1NC(=O)/C=C/c1ccc(OC)c(OC)c1` as the compound, how does the growth read?
**A.** The growth was 1.52% (active).

**Q.** With `O=P1(NCCCl)OCCCN1CCCl` (stereo not given) as the compound, how does the growth read?
**A.** Its growth is 99.1%.

**Q.** `CC12CC(=O)C3(SC#N)C(CCC4=CC(=O)CCC43C)C1CCC2=O` (stereo not given) was tested. Which growth did it give?
**A.** Its growth is 24.5%.

**Q.** With `C[C@@H]1O[C@@H](O[C@H]2C[C@@H](O)[C@]3(CO)C4C(CC[C@]3(O)C2)[C@@]2(O)CC[C@H](C3=CC(=O)OC3)[C@@]2(C)C[C@H]4O)[C@H](O)[C@H](O)[C@H]1O` (stereo not given in full) as the compound, how does the growth read?
**A.** Its growth is -68.2% (active).

**Q.** With `O=CN1N=C(c2ccccc2)CC1c1sc(N(CCCl)CCCl)nc1Cl` (stereo not given) as the compound, how does the growth read?
**A.** Its growth is 94%.
